# Data as given in PubChem BioAssay AID686979 (National Center for Advancing Translational Sciences (NCATS), 2013).
# Screen size: about 420,000 compounds; about 50,000 (12%) were called active. Inconclusive results (about 26%) are left out. The list comes from a sample in which actives are over-represented; it also holds similar structures and randomly drawn compounds. Values without a mark were called inactive. Calls come from the whole dose curve; as a rule, active = well fitted inhibition curve with a large enough effect; inconclusive = small, poorly fitted or top-dose-only effect; inactive = flat fitted curve, though single readings scatter.
# Assay: qHTS for Inhibitors of human tyrosyl-DNA phosphodiesterase 1 (TDP1): qHTS in cells in presence of CPT; note: nearly all actives have a fitted effect of over 55% in size
# Conditions: chicken DT40 Tdp1-/-;hTDP1 cells + 20 nM CPT, ATP luminescence, 48 h; series mostly up to 46.2 µM; activity change, negative = growth inhibition: at the top concentration
# In short: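 Chicken DT40 Tdp1-/- cells stably complemented with human TDP1 were seeded at 400 cells/well in medium containing 20 nM camptothecin, exposed to pin-transferred compounds, and grown at 37 °C for at least 48 hr. Viability was read as ATP luminescence.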
# % is set by controls: 0 for no effect and ±100 for the full control effect; potency is the fitted concentration of half-maximal effect.
SMILES,"activity change, negative = growth inhibition [%]",Potency
C=CCn1c(=O)n(C)c2c(=O)n(C)c(=O)n(C)c21,22.4,
O=[N+]([O-])c1cc(S(=O)(=O)N2CCCC2)ccc1NN=C1CCCC1,-19.3,
COc1ccc2c(c1)CCc1c(C(=O)Nc3c(C)n(C)n(-c4ccccc4)c3=O)noc1-2,-5.03,
CCC(NC(=O)C1CCCC1)c1ccc(C)cc1 (stereo not given),-15.1,
CNN/C(N=Cc1ccc([N+](=O)[O-])s1)=N\S(=O)(=O)c1cc(C)c(Cl)cc1SCc1ccccc1,,1.16 µM (active)
N#CC1(Nc2ccc3c4c(cccc24)CC3)CCCCC1,-7.33,
COc1ccc(C(=O)C2CCCN(Cc3cccn3-c3ccccn3)C2)c(C)c1 (stereo not given),,20.6 µM (active)
COc1cccc(-c2ccc(C#N)c(SCC(=O)NCCc3ccc(Cl)cc3)n2)c1,-4.8,
COc1ccc(S(=O)(=O)N2CCCC2CNC(=O)C(=O)NC2CC2)cc1 (stereo not given),7.32,
O=S(=O)(Nc1ccc(O)c2ccccc12)c1ccc(OC(F)(F)F)cc1,,13 µM (active)
COCCCn1c(C(=O)NC2CCCCC2)cc2c(=O)n3cccc(C)c3nc21,,18.4 µM (active)
COc1ccc(Nc2ccc3ccccc3c2)cc1,-8.39,
Cc1cc(C(=O)NCCc2ccc(Cl)cc2)n(-c2ccccc2)n1,,20.6 µM (active)
O=C(OCC(=O)N1CCCC1)c1ccc(Cl)nc1,-5.05,
COCCCNC(=O)C1CCN(c2ccc(N3CCOCC3)nn2)CC1,3.6,
O=C(COC(=O)Cc1ccc([N+](=O)[O-])cc1)NC1CCCCCC1,-14.7,
COc1ccccc1CC(=O)NCCc1c[nH]c2ccccc12,-3.85,
COCC(C)NCc1cc(Br)ccc1OC (stereo not given),2.79,
CC(Oc1ccc2ccccc2c1)C(=O)NNC(=S)NC(=O)c1ccco1 (stereo not given),,23.1 µM (active)
Cc1cc(C)nc(NC(=O)c2cccc([N+](=O)[O-])c2)c1,0.531,
O=S1(=O)CCN(C2CCCCCCCCCCC2)CC1,,20.6 µM (active)
O=C(CCNC(=O)Cn1ccc2ccccc2c1=O)NCCC1=CCCCC1,2.96,

SMILES,"activity change, negative = growth inhibition [%]",Potency
Cc1cccc(NC(=S)N(CCN(C)C)C(C)c2ccco2)c1 (stereo not given),-17.4,
Cc1ccc(C(=O)Cn2cccn2)cc1,-0.868,
CSc1ccc(/C=N\NC(=O)CC(=O)NC(C)C)cc1,-1.78,
CCN(CCCNC(=O)C1CCN(S(=O)(=O)c2cnc[nH]2)CC1)c1ccccc1,-22,
O=C(NNC1=C(C(=O)C(F)(F)F)CCC1)c1ccncc1,,1.64 µM (active)
Cc1ccc(CSCC(=O)N(C)CC(=O)Nc2cccc(F)c2)cc1,-3.39,
CCS(=O)(=O)N1CCCC(C(=O)NCc2ccc(C)cc2)C1 (stereo not given),-12.6,
COc1ccc(CNC(=O)CCN2C(=O)c3ccccc3C2=O)cc1,-3.64,
COc1cc(OC)cc(C(=O)NCC(=O)OCc2csc(-c3ccccc3)n2)c1,,16.4 µM (active)
COc1ccc(/C=N/N=C2/C(=O)Nc3ccccc32)cc1O,-26.3,
COC(=O)c1cccc(NC(=O)c2cccc(N3C(=O)CCC3=O)c2)c1,-9.34,
Cc1nc(SCC(=O)Nc2cc(C)on2)c2c(C)c(C)sc2n1,,inactive
Cn1cnnc1SCC(=O)Nc1ccc(N2CCOCC2)cc1,7.87,
Cc1ccc(OCC(=O)NCCCNC(=O)c2ccco2)cc1C,11,
CCOc1cc(CN2CCCC(CO)(Cc3ccc(F)cc3F)C2)ccc1OC (stereo not given),-24.9,
NS(=O)(=O)c1ccc(NC(=O)/C=C/c2ccccc2Cl)cc1,-4.03,
Cc1cc(-c2ccc(C)c(S(=O)(=O)Nc3ccc(S(N)(=O)=O)cc3)c2)on1,-3.34,
Cc1ccc(NC(=O)Nc2cccc(C(F)(F)F)c2)nc1,8.78,
CCc1noc(C)c1C(=O)Nc1nc2ccc(OC)cc2s1,13.8,
COC(=O)c1ccc(/C=N/NC(=O)C(=O)N2CCCCCC2)cc1,-8.03,
CC(C)C[C@H](NC(=O)N1CC(=O)Nc2ccccc21)C(=O)N[C@H](Cc1ccccc1)C(=O)O,14.6,
Cc1ccc(Oc2nc3ccccc3n3c(C)nnc23)cc1,-14.2,

SMILES,"activity change, negative = growth inhibition [%]",Potency
COCCN(C(=S)Nc1ccccc1OC)C1CCN(C(C)C)CC1,13.3,
COc1ccc(CCNC(=O)CS(=O)(=O)Cc2nc(-c3ccc(C)cc3)oc2C)cc1OC,-25.7,
Cc1ccc(CNCc2ccc3c(c2)OCO3)c(C)c1,20.3,
Cc1nn(-c2ccccc2)c(C)c1/C=N/NC(=O)CSc1nc2ccccc2c(=O)n1-c1ccccc1,,16.4 µM (active)
CCCn1c(N)c(C(=O)CSc2nnc(Cc3cccs3)n2C2CC2)c(=O)[nH]c1=O,4.23,
CCOc1ccc(NC(=O)C(CC(C)C)N2Cc3ccccc3C2=O)cc1 (stereo not given),-20.7,
CCOc1ccc2oc(C(=O)N(CC)CC(=O)Nc3ccc(NC(C)=O)cc3)c(C)c2c1,0.608,
CCOC(=O)C1CCCN(C(=O)c2cccc3ccccc23)CC1 (stereo not given),5.97,
COc1ccccc1CN1CCNC(=O)C1CC(=O)N(C)CC1CCOCC1 (stereo not given),-8.06,
CN(C)S(=O)(=O)c1cc(C(=O)Nc2ccn(C)n2)c(Cl)cc1Cl,-4.09,
O=C(CCC(=O)N1CCCC1)Nc1ccc([N+](=O)[O-])cc1,0.853,
CN(C)Cc1c(O)ccc2c(=O)c(-c3ccccc3Cl)coc12,-11.2,
Cc1ccc(CN(Cc2cccnc2)C(=S)Nc2cc(Cl)ccc2C)cc1,,13 µM (active)
CC(=O)N1CCC2(CCCN(Cc3ccc(C#N)cc3)C2)CC1,5.78,
O=S(=O)(c1cccs1)N1CCN(Cc2ccccc2)CC1,-12.6,
Cc1ccc2c(CC(=O)NCc3cccs3)coc2c1,-29.7,
COc1ccccc1/C=C/C=N/n1c(-c2ccc(Cl)cc2Cl)n[nH]c1=S,-20.8,
Cc1csc(/N=C/N(C)C)c1C#N,8.34,
COc1cc(Cl)c(C)cc1NC(=O)COC(=O)c1cc(SC)ccc1Cl,16.3,
COc1ccc(S(=O)(=O)Nc2ccc3oc(C)c(C(C)=O)c3c2)cc1,,3.26 µM (active)
Cc1ccccc1C(=O)N1CCC(C(=O)Nc2ccc(S(=O)(=O)N(C)C(C)C)cc2)CC1,,14.6 µM (active)
